Reference: PubChem BioAssay (NCI)
The panel holds about 83,000 compounds, 20% with a hit somewhere; the sample as a whole holds those more often.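 Percent growth is the endpoint: 0 to 100 indicates growth inhibition (40 means 60% inhibition), 0 means no net growth, and negative values indicate cell death.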 Values without a mark were called inactive. The source made the active and inactive calls. Rule for the calls: active = growth percent below 10; inactive = the rest.

Assays:
Assay in all cases: NCI-60 one-dose screen, 48 h (100 = growth as untreated, 0 = no growth, -100 = all killed)
Conditions in all cases: 10 µM unless noted
NCI-H23 lung = tested on: NCI-H23 lung
NCI-H226 lung = tested on: NCI-H226 lung
NCI-H322M lung = tested on: NCI-H322M lung
HOP-62 NSCLC = tested on: HOP-62 NSCLC
NCI-H460 lung = tested on: NCI-H460 lung
HOP-92 NSCLC = tested on: HOP-92 NSCLC
NCI-H522 lung = tested on: NCI-H522 lung
A549/ATCC NSCLC = tested on: A549/ATCC NSCLC
786-0 renal = tested on: 786-0 renal
COLO 205 colon = tested on: COLO 205 colon

Compound	growth (NCI-H23 lung)	growth (NCI-H226 lung)	growth (NCI-H322M lung)	growth (HOP-62 NSCLC)	growth (NCI-H460 lung)	growth (HOP-92 NSCLC)	growth (NCI-H522 lung)	growth (A549/ATCC NSCLC)	growth (786-0 renal)	growth (COLO 205 colon)
CC(=O)NC(C)(C)C(=O)N1CCC[C@H]1C(=O)NC(C)(C)C(=O)N[C@@H](C)C(=O)NC(C)(C)C(=O)N[C@@H](C)C(=O)N[C@@H](CCC(N)=O)C(=O)NC(C)(C)C(=O)N[C@H](C(=O)NC(C)(C)C(=O)NCC(=O)N[C@@H](CC(C)C)C(=O)NC(C)(C)C(=O)N1CCC[C@H]1C(=O)N[C@H](C(=O)NC(C)(C)C(=O)NC(C)(C)C(=O)N[C@@H](CCC(N)=O)C(=O)N[C@@H](CCC(N)=O)C(=O)N[C@H](CO)Cc1ccccc1)C(C)C)C(C)C	41% [4.25 µM]	57.2% [4.25 µM]	97.3% [4.25 µM]	60.6% [4.25 µM]	74.1% [4.25 µM]	60% [4.25 µM]	48% [4.25 µM]	49.4% [4.25 µM]	97.4% [4.25 µM]	46.7% [4.25 µM]
CN1CCN(c2ccc3c(c2)nc(NNC(=O)c2ccncn2)c2cccn23)CC1	36.2%	44.5%	30.2%	35.7%	27.4%	53.1%	18.2%	23.3%	9.5% (active)	17.9%
O=C(/C=C1\C=CN(CCCCO)c2ccccc21)n1ccc2ccccc21	101%	86.4%	102%	84.2%	103%	98.4%	99.7%	105%	107%	104%
CN(c1ccc(Br)cc1)S(=O)(=O)c1ccc(-c2cnc(C3CC3)o2)cc1	20%	62.4%	46.5%	41.3%	16.8%	87.1%	16.8%	26.3%	52.9%	4.79% (active)
O=S(=O)(Nc1ccc(-c2nc(-c3cccc(O)c3)c(-c3ccnc(Br)c3)[nH]2)cc1)c1ccccc1	16.2%	40.1%	41.7%	33.1%	19.7%	13.7%	25.5%	51.5%	17.7%	43.3%
COc1ccc(-c2oc3cc(O)cc(O)c3c(=O)c2OC)cc1O	25.7%	73.6%	41.2%	29.1%	8.84% (active)	41.2%	-21% (active)	38%	38.8%	91.4%
C#C[C@]1(O)CC[C@H]2[C@@H]3CC=C4c5sc(Nc6cccc(C)n6)nc5CC[C@]4(C)[C@H]3CC[C@@]21C	36.3%	45%	61.3%	16.5%	4.46% (active)	1.75% (active)	44.7%	30.7%	-70.7% (active)	68.3%
Cc1ccc(-c2nnc3sc(C4=Cc5ccccc5OC=C4)nn23)cc1	96.4%	96.4%	100%	121%	101%	-34.7% (active)	91%	92.3%	95%	120%
COc1ccc2c(C3=C(c4cn(C)c5ccccc45)C(=O)NC3=O)coc2c1	34.8%	20.3%	58.4%	45.3%	9.16% (active)	25.3%	-29.5% (active)	38.7%	44.9%	1.81% (active)
O=C(/C=C/Nc1ccc(S(=O)(=O)O)cc1)c1ccc(F)cc1	95.9%	98.5%	102%	117%	101%	96.2%	98.5%	101%	106%	101%
CCC(C)[C@H]1OC(=O)[C@H](C(C)C)N(C)C(=O)[C@@H](C(C)C)OC(=O)[C@H](C(C)C)N(C)C(=O)[C@@H](C(C)CC)OC(=O)[C@H](C(C)C)N(C)C1=O (stereo not given in full)	8.83% (active)	19.2%	8.61% (active)	8.79% (active)	9.08% (active)	-19.8% (active)	-2.93% (active)	12.9%	10.4%	-91.8% (active)
Cc1cc2nc(C(Cl)Cl)nc(-c3ccco3)n2n1	76.8%	95.6%	23.3%	47.9%	0.56% (active)	79.5%	93.9%	3.5% (active)	96.2%	25.8%
O=c1cc(-c2ccccc2)nc2sc(-c3c[nH]c4ccc(Br)cc34)nn12	104%	87.6%	92.8%	107%	106%	86%	86.2%	97.6%	92.6%	104%
COc1cc2c3c(n(CCCN4CCCCC4)c(=O)c2cc1OC)-c1cc2c(cc1C3=O)OCO2	-91.9% (active)	-61.6% (active)	-96.4% (active)	-71.4% (active)	-84.7% (active)	-77.4% (active)	-80.2% (active)	-58.4% (active)	-55.9% (active)	-88.8% (active)
COc1cc2c3c(n(CCCNC4CCCC4)c(=O)c2cc1OC)-c1cc2c(cc1C3=O)OCO2	-62.8% (active)	80.5%	6.3% (active)	-78% (active)	-74.4% (active)	103%	54.6%	-78.8% (active)	-87.9% (active)	-89.9% (active)
Cn1c(SC(C(=O)Nc2ccc(F)cc2)c2ccccc2)nc2ccccc2c1=O (stereo not given)	103%	102%	111%	99.6%	112%	86.9%	93.1%	99.1%	102%	119%
CCOc1c(C#N)c(Nc2ccc(S(N)(=O)=O)cc2)c(C#N)c2nnc(C)n12	93.5%	105%	100%	104%	111%	98%	95.3%	104%	110%	105%
Cc1cc(=O)n2nc(-c3cn(C)c4ccc(Cl)cc34)sc2n1	92.1%	67.3%	97.2%	85.7%	78.6%	80.1%	89.2%	96.7%	102%	93.7%
Clc1ccc(-c2csc(N/N=C/c3nc4ccccc4n3C3CC3)n2)cc1	98.5%	91.5%	98.5%	106%	105%	105%	93%	95.5%	109%	104%
O=c1[nH]c(CNc2ccc(NCc3c(-c4ccccc4)no[n+]3[O-])cc2)nc2c1cnn2-c1ccccc1	63.4%	77.1%	80.2%	105%	64.2%	85.4%	60.8%	63.8%	86%	101%
C=C(C)C(=O)O[C@H]1C[C@@]2(C)OC(=CC2=O)/C(CO)=C\[C@H]2OC(=O)C(=C)[C@H]12	-35.2% (active)	-39.3% (active)	87.6%	58.9%	12.5%	-61.4% (active)	-68.3% (active)	65.7%	-66.5% (active)	-72.9% (active)
COc1cc(C2=NN(C(C)=O)C(c3ccc(N4CCOCC4)cc3)C2)cc(OC)c1OC (stereo not given)	86.8%	96.5%	88.1%	91.8%	103%	92.4%	89.7%	104%	95.5%	106%
